Whole data set: some 1,700 compounds, median “T2 sensor activation Q score (MG/GFP ratio z-score vs DMSO controls)” near 0.3, cut for the highest 2% near 1.9. The entries come from a sample that favours the highest values as a whole.
system: ppGalNAc-T2 sensor; assay: T2 sensor activation Q score (MG/GFP ratio z-score vs DMSO controls) (SD units); higher = more sensor activation (inhibition of ppGalNAc-T2 glycosylation); settings: HEK293 sensor cells; 10 µM; 6 h
Description: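 Cells were treated with compound at 10 uM for 6 h, then MG/GFP ratio was read by flow cytometry (10,000 cells per well, duplicate wells). Q = (R - R_neg)/SD_neg relative to DMSO vehicle controls; the signal rises when the glycosyltransferase is inhibited.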

Row | SMILES | T2 sensor activation Q score
1 | O=C1CC(c2ccc(O)cc2)Oc2cc(O)cc(O)c21 (configuration not stated) | 0.75
2 | O=S1(=O)CCN(Cc2ccccn2)CC1 | 0.85
3 | O=C(/C=C/c1cccnc1)/C=C/c1cccnc1 | 1.6
4 | COCC(=O)Oc1cc(-c2ccc(C)cc2C)c(OC(=O)COC)c(-c2ccc(C)cc2C)c1 | 0.9
5 | CCOCc1cc(=O)[nH]c(SC)n1 | -0.05
6 | CCOc1ccc(/C=C2\CCc3ccccc3C2=O)cc1 | 0.5
7 | CN(C)c1ccc(/C=N\NC(=O)c2cnc3ccccc3c2)cc1 | -0.3
8 | COc1cc2c(cc1OC)C(=O)Cc1ccc3c(c1CN(C)CC2)OCO3 | 1.1
9 | COc1cc(-c2ccc(Nc3ccccc3C(=O)O)c(OC)c2)ccc1Nc1ccccc1C(=O)O | -0.5
10 | COc1ccc2c(c1)CCCN2C(N)=Nc1ccc(Cl)cc1 | 1.25
11 | Nc1n[nH]c(CO)n1 | 1.95
12 | CCOC(=O)Nc1ccc2nc(Sc3ccc(Cl)cc3)sc2c1 | 0.35
13 | CCSc1nc(O)cc(=O)[nH]1 | -0.9
14 | CC[C@]1(O)C[C@@H]2CN(CCc3c([nH]c4ccccc34)[C@@](C(=O)OC)(c3cc4c(cc3OC)N(C)[C@H]3[C@@](O)(C(=O)OC)[C@H](OC(C)=O)[C@]5(CC)C=CCN6CC[C@]43[C@@H]65)C2)C1 | 2.05
15 | Nc1ccc(SCc2nc3cccc4c3n2CCC4)cc1 | 0.35
16 | CCOC(=O)c1csc(-c2ccc(COC(=O)c3ccccc3)o2)n1 | -1
17 | C=C1SC(=Nc2c(C)cccc2Cl)N(C(=O)c2sc3ccccc3c2Cl)C12CCCCC2 | 1.1
18 | NC(=O)c1nnsc1-c1ccc(-c2snnc2C(N)=O)cc1 | 1.7
19 | COc1ccc(Nc2cc(Cl)ccc2C(=O)O)cn1 | 2.25
20 | N#Cc1c(N)nc(N)nc1Nc1ccc(Br)cc1 | 1.15
21 | Nc1ccn(C2OC(CCl)C(O)C2O)c(=O)n1 (configuration not stated) | -0.65
22 | CN(C)c1nc(Cl)nc2c1nc(Cl)n2C1CCCCO1 (configuration not stated) | 1.4
23 | O=C1Cc2cccc(=O)c(O)c2C(=O)O1 | 0.1
24 | CN(C)c1ccc(/C=C(\C#N)C(=O)c2ccccc2)cc1 | -0.3

Row | SMILES | T2 sensor activation Q score
25 | CC(=O)OCC1OC(COC(C)=O)(c2ccc(C)cc2)C(OC(C)=O)C1OC(C)=O (configuration not stated) | 0.15
26 | COc1cc(NC(=O)CCl)ccc(=O)c1 | 0.6
27 | O=c1[nH]cc(Cl)cc1Cl | 0.5
28 | CC1=CN2C(c3cccc([N+](=O)[O-])c3)=NON(c3ccc(C)cn3)C2C=C1 (configuration not stated) | 0.85
29 | NC(=O)C1=C(N)c2ccccc2C1c1ccccc1 (configuration not stated) | 1.4
30 | CC[C@]1(O)C[C@H]2CN(CCc3c([nH]c4ccccc34)[C@@](C(=O)OC)(c3cc4c(cc3OC)N(C=O)[C@H]3[C@@](O)(C(=O)OC)[C@H](OC(C)=O)[C@]5(CC)C=CCN6CC[C@]43[C@@H]65)C2)C1 | 1.4
31 | O=C(c1ccccc1)c1ccc(-c2ccc(O)cc2)cc1 | 1.55
32 | CC(=O)Nc1ccc(S(=O)(=O)N/N=c2/sc3ccccc3n2C)cc1N | -0.6
33 | C(COC1CC2CC1C1C2CC2OC21)OC1CC2CC1C1C2CC2OC21 (configuration not stated) | 0.15
34 | c1ccc(NN(Cc2ccncc2)c2ccccc2)cc1 | 0.95
35 | C1C2CC3C1C3/C2=N\N=C1/C2CC3C(C2)C13 | 0.3
36 | CSC(=O)NC(=O)NC(=O)c1ccc([N+](=O)[O-])cc1 | 1.05
37 | Cc1ccc(S(=O)(=O)NNC(=O)C23CCC(CC2)C3)cc1 | 1.95
38 | O=c1ccc(Cl)n[nH]1 | 1.45
39 | COc1c(O)ccc2c1CN1CCc3cc4c(cc3C1C2)OCO4 (configuration not stated) | -1.3
40 | CCOC(=O)N1C/C(=C\c2ccccc2)C(=O)/C(=C/c2ccccc2)C1 | 2.95
41 | Nc1nnc(-c2cccnc2)s1 | 0.6
42 | Cc1cccc2cc3cccc(C)c3nc12 | 0.3
43 | c1ccc2c(c1)nnn2-c1ccncc1 | -0.1
44 | Cn1c(=O)c2[nH]c(N3CCCCC3)nc2n(C)c1=O | 2.15
45 | O=C1C=CC(=O)N1c1ccc(I)cc1Cl | -0.45
46 | COC(=O)c1ccc(Cn2cnc3c(Cl)ncnc32)cc1 | 1.6
47 | C/C=C1\NC(=O)[C@H]2CSSCC/C=C/[C@H](CC(=O)N[C@H](C(C)C)C(=O)N2)OC(=O)[C@H](C(C)C)NC1=O | 3
48 | CC(C)NCC1CCc2cc(CO)c([N+](=O)[O-])cc2N1 (configuration not stated) | -0.55

Row | SMILES | T2 sensor activation Q score
49 | Oc1ccc2ccccc2c1N=Nc1ccc(F)cc1 | 0.05
50 | COC(=O)c1cc2c(n1S(=O)(=O)c1ccc(C)cc1)C(=O)C(=O)c1[nH]cc(C(=O)OCc3ccccc3)c1-2 | 2
51 | Cc1nc(N)nc(Nc2ccc(C#N)cc2)c1Br | 2.35
52 | c1ccc(-c2nnc3oc(-c4cccs4)nn23)cc1 | -1.05
53 | CCN1CCCCC(=NO)C(=NO)CCCC1 | 1.05
54 | Cc1ccc(S(=O)(=O)Oc2cc(N)c3c(n2)CCC3)cc1 | 0.3
55 | Clc1ccc(Nc2nnc(-c3ccc4c(c3)OCO4)o2)cc1 | -0.7
56 | NNC(=O)Cc1cc(=O)[nH][nH]1 | -0.7
57 | CCCc1nc2c([nH]1)c(=O)n(C)c(=O)n2C | 1.8
58 | O=[N+]([O-])c1ccc2c3ccccc3[s+]([O-])c2c1 (configuration not stated) | 0.25
59 | Cc1cn(C2CC(O)C(CO)O2)c(=O)n(Cc2ccccc2)c1=O (configuration not stated) | 0.85
60 | C/C(=N/O)[C@H]1CC[C@H]2[C@@H]3CC[C@@H]4C/C(=N\O)CC[C@]4(C)[C@H]3[C@@](C)(O)C[C@]12C | 0.5
61 | CC(=O)C1C=CC(C)(C(=O)O)C2C=C(C)C(=O)C(C)(O)C12 (configuration not stated) | 0.2
62 | CC(=O)Nc1ccc(OC(=O)Oc2ccc(NC(C)=O)cc2)cc1 | 1.2
63 | CCCCOc1ccc(Nc2cc(Cl)ccc2C(=O)O)cn1 | 1.2
64 | Cc1cc(-n2cnc3c(=O)[nH]cnc32)ccc1N | 1.35
65 | c1ccc(-c2nc(-c3ccccn3)nc(-c3ccccn3)n2)nc1 | -0.55
66 | Cc1cc2nc(-c3ccccn3)c(-c3ccccn3)nc2cc1C | 2.4
67 | Cn1c(=O)c2c(nc(Cc3ccccc3)n2C)n(C)c1=O | 1.35
68 | CCCCSc1cc(=O)[nH]c(N)n1 | 1.85
69 | CN(C)C=Nc1ccc(Cl)c(Cl)c1 | -1.85
70 | Cc1cc(N)c2cc(NC(=O)C=Cc3ccccc3Cl)ccc2n1 | 1.5
71 | CC1(C)c2ccccc2-c2nc3ccccc3cc2C1O (configuration not stated) | -0.95
72 | c1coc(CNc2ncnc3[nH]ncc23)c1 | 0.7

Row | SMILES | T2 sensor activation Q score
73 | O=C(Oc1ccccc1)N(c1ccccc1)c1ccccc1 | 0.35
74 | CCC1=C[C@@H]2CN(C1)Cc1c([nH]c3ccccc13)[C@@](C(=O)OC)(c1cc3c(cc1OC)N(C)[C@H]1[C@@](O)(C(=O)OC)[C@H](OC(C)=O)[C@]4(CC)C=CCN5CC[C@]31[C@@H]54)C2 | 1.1
75 | FC(F)(F)c1cccc(OCC2CNC(=S)O2)c1 (configuration not stated) | 0.65
76 | NC(=O)NC(=O)c1nccnc1C(=O)O | -0.2
77 | CN1CCC=C(C(=O)N2c3ccccc3Sc3ccc(Cl)cc32)C1 | 0.25
78 | O=C1C2C3C=CC(O3)C2C(=O)N1Nc1ccccc1 (configuration not stated) | 0.25
79 | CCOC(=O)C(C)c1c(C(=O)c2ccc(C)nc2)c2ccccc2n1C (configuration not stated) | 0.9
80 | NC(=O)c1ccccc1NC(=O)COc1ccc(Cl)cc1 | -0.45
81 | NC(=O)c1ccccc1OCC(=O)Nc1ccc(Cl)c(Cl)c1 | 0.1
82 | CC1CC(C)(C)C2=NCCN21 (configuration not stated) | 1.3
83 | Cc1c(Cl)cccc1Nc1ncccc1C(=O)OCC(O)CO (configuration not stated) | -0.65
84 | O=[N+]([O-])c1cc(-c2cccnc2)n[nH]1 | -0.35
85 | COc1ccc2nc3cc(Cl)ccc3c(Nc3cc(C(C)C)c(O)cc3C)c2c1 | 0.55
86 | N#Cc1nnn(-c2ccc(Cl)cc2)c1N | 1
87 | O=C(/C=C/c1ccccc1)CC(c1ccccc1)N1CCOCC1 (configuration not stated) | -0.6
88 | O=[N+]([O-])c1c(N2CCN(CCO)CC2)nc2ccccn12 | 0.7
89 | CC(=O)[C@H]1CC[C@H]2[C@@H]3CCC4=CC(=O)C=C[C@]4(C)[C@H]3C(=O)C[C@]12C | 1.65
90 | Nc1nc(N)c2c(ccc3nccc32)[nH]1 | 1.3
91 | O=C(C=Cc1ccc(O)c(O)c1)c1ccccc1O | -0.4
92 | S=c1[nH]c2ccccc2c2ccccc12 | 1.95
93 | C#CC1(N2CCCCC2)CCCCC1 | 0.8
94 | CCC(=Cc1ccc(CC)cn1)CC | 1.85
95 | Cc1c(Cl)cccc1NC(=O)CC1Sc2ccccc2NC1=O (configuration not stated) | 2
96 | CC(=O)Oc1c(C)c(OC(C)=O)c2c(c1C(C)=O)OC1CC(=O)C(C(C)=O)=C(O)C21C (configuration not stated) | -1.8

Row | SMILES | T2 sensor activation Q score
97 | COC(=O)c1cc(C)[nH]c2c(C)cc3nc4ccccc4c3c12 | 0.65
98 | Cc1cccc(C(O)C(O)c2cccc(C)n2)n1 (configuration not stated) | 0.55
99 | Cc1ccc(NC(=O)NNC(=O)CSC2CCc3ccccc32)c(C)c1 (configuration not stated) | -1.2
100 | C(=C\c1ccccn1)/c1ccccn1 | 2.1
101 | CC(C)(C)c1ccc(OC(=O)c2ccccc2)cc1 | 0.95
102 | Oc1ccc(Cc2ccccc2Cl)c(O)c1 | 1.95
103 | O=S1(=O)CCC(N(N=Cc2ccco2)c2ccccc2)C1 (configuration not stated) | -0.2
104 | CC(=O)c1c(O)c(C)c(O)c2c1OC1=CC(=O)/C(=C(/C)N)C(=O)C12C (configuration not stated) | -1.2
105 | CCc1nc(N)nc(N)c1-c1ccc(N(C)Cc2ccccc2)c([N+](=O)[O-])c1 | -1.25
106 | Cn1ncc2c(Nc3ccc([N+](=O)[O-])cc3)nc(Cl)nc21 | -0.5
107 | Nc1ccc(-c2nc3nc(N)nc(N)c3nc2-c2ccc(N)cc2)cc1 | 4.95
108 | Nc1cc(N)nc(CS)n1 | 1.45
109 | N#C/C(=C\c1c[nH]c2ccccc12)C(N)=O | 0.8
110 | Cc1ccc(S(=O)(=O)CCOC(=O)CNC(=O)OCc2ccccc2)cc1 | -0.1
111 | CC(=NNC(N)=O)c1ccc(Cl)c(-n2cccc2)c1 | 0.6
112 | C#CCSc1n[nH]c(-c2ccco2)n1 | 1.7
113 | Nc1n[nH]c(-c2ccccc2)n1 | 0.75
114 | NC(=S)N/N=C\c1cc(-c2cccc(N)c2)ccn1 | 0
115 | CN(C)c1ccc2c(c1)Sc1cc(N(C)C)ccc1N2C(=O)c1ccccc1 | 2.55
116 | NS(=O)(=O)c1cc2c(cc1Cl)NC(CC1CCCC1)NS2(=O)=O (configuration not stated) | 0.8
117 | CCC1(CC)C(=O)NC(=S)N=C1N | 1.7

From the supplement of paper PMC5407854, “Inhibitor of ppGalNAc-T3-mediated O-glycosylation blocks cancer cell invasiveness and lowers FGF23 levels” (eLife, 2017)
